Measured values as given in paper PMC4336329 (PLoS ONE, 2015).
Among all 310,000 compounds or so, about 14,000 (4.5%) showed an effect of 50% or more. The effect is printed as a negative number. The list comes from a sample in which strong results are over-represented; it also holds similar structures and randomly drawn compounds.

biological target: human ether-à-go-go-related gene (hERG) potassium channel (human, UniProt Q12809); assay: primary screen, population patch clamp on CHO cells stably expressing hERG; higher = less effect of the substance
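Note: peak tail current of the secondary pulse compared with the same well before compound.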

Sequence of human ether-à-go-go-related gene (hERG) potassium channel (Q12809 whole entry, looked up): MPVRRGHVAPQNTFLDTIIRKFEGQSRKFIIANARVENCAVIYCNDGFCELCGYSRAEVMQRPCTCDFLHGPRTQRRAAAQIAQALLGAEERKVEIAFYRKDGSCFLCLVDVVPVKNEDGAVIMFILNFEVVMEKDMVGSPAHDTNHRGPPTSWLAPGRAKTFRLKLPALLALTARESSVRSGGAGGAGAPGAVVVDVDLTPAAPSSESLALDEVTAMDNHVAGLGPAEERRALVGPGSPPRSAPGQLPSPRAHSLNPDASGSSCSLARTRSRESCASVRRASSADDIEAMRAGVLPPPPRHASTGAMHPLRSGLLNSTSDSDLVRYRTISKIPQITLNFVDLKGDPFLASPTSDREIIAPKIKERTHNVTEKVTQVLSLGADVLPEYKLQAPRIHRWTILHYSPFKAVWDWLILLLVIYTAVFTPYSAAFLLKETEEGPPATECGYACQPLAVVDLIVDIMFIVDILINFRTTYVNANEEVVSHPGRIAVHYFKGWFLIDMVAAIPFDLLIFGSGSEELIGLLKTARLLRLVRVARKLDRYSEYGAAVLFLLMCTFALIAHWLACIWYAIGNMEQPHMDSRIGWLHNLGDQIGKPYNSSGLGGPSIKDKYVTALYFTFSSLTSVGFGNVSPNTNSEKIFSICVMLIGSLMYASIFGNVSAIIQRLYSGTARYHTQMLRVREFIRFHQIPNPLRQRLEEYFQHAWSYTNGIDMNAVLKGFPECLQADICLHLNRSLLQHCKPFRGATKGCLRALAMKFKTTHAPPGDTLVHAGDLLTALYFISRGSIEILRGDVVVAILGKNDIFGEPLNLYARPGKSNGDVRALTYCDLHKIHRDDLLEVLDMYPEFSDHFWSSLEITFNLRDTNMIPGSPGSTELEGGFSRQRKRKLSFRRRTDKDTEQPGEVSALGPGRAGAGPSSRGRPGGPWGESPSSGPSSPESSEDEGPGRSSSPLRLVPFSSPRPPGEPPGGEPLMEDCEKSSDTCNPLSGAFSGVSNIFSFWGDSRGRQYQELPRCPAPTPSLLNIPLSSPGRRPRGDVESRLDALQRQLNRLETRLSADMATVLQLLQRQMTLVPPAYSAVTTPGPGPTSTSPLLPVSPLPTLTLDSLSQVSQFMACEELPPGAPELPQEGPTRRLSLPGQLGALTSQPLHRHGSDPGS

SMILES | hERG current change (%, negative = inhibition) at 10uM [%]
CCOc1ccc(NC(=O)COc2ccc3c(c2)OCO3)cc1 | 1.04
CCCNc1nc(C)nc2c1cnn2CCc1ccccc1 | -12.8
Cc1oc(-c2cccc(Cl)c2)nc1CN1CCC(C(=O)NCc2ccco2)CC1 | -78
COc1ccc(C(=O)N2CCOCC2)cc1S(=O)(=O)N1CCCc2ccccc21 | -31.4
Cc1nn(C)cc1CN1CCC(CO)(CCOc2ccccc2)CC1 | -22.6
Cn1cc(C(=O)c2ccc(Cl)cc2)cc1-c1nc2ccccc2n1C | -47.9
COc1cc2c(C(=O)O)c(C)n(C)c2cc1Br | 20.3
O=C(CCN1CCN(c2ccccc2)CC1)Nc1ccccc1F | 8.14
O=c1nc2n(c3ccc([N+](=O)[O-])cc13)CCCCC2 | -15.4
O=C(NNC(=O)C1CCN(C(=O)Nc2ccccc2)CC1)c1ccc([N+](=O)[O-])cc1 | 2.62
C=CCSC1=C(C#N)C(c2ccccc2OC)CC(=O)N1 (stereo not drawn) | -2.19
COC(=O)Cc1[nH]n(-c2nc3ccccc3s2)c(=O)c1C(C)=Nc1ccc(C)cc1 | 5.94
CCOC(=O)COc1ccc(N)cc1CC(NC(C)=O)(C(=O)OCC)C(=O)OCC | -72.7
CN(Cc1ccccc1)S(=O)(=O)c1ccc(OCC(=O)N2CCC(C(N)=O)CC2)cc1 | -2.99
CCOC(=O)c1sc(NC(=O)CSc2nnc(-c3ccc(OC)cc3)n2CCOC)nc1C | -27.3
O=C(Nc1ccc(Cc2ccncc2)cc1)c1cccc([N+](=O)[O-])c1 | 13.6
CN(C)Cc1ccccc1Cc1ccccc1.O=C(O)/C=C\C(=O)O | -10.1
Cc1ccc(CN2CCN(C(=O)c3ccco3)CC2)cc1 | -13.5
c1ccc(Cn2nc(-c3ccccc3)nc2-c2ccccc2)cc1 | -2.5
CC(C)CNC(=O)CSc1nc2nn(-c3ccccc3)c(=O)c-2c2n1CCCCC2 | -18
CCc1nc(CN2CCN(Cc3ccc(F)c(F)c3)C(CCO)C2)c(C)[nH]1 (stereo not drawn) | 14.2
Cc1ccc(-n2ncc3c2CC(C)(C)CC3NC(=O)CCc2c(C)noc2C)cc1 (stereo not drawn) | -32.3
CCC1C(=O)NCCN1C(=O)c1ccc2nc(Cc3cccc(Cl)c3)oc2c1 (stereo not drawn) | -18.6
CC(=O)c1cn(CC(=O)NCc2cccnc2)c2ccccc12 | 3.67

SMILES | hERG current change (%, negative = inhibition) at 10uM [%]
NC(=O)c1oc2ccccc2c1NC(=O)c1nc2ccccc2s1 | 6.28
CCn1c(=O)c2c(nc3n2CC(C)CN3CCc2ccccc2)n(C)c1=O (stereo not drawn) | -72.6
CC(C)(C)n1nnnc1C(c1cccnc1)N1CCN(C(=O)c2ccco2)CC1 (stereo not drawn) | -15.1
CCOc1ccc(C2Oc3nc(SC)nnc3-c3ccccc3N2C(C)=O)cc1OC (stereo not drawn) | 9.64
O=S(=O)(c1cccc(-c2nc3ccccc3s2)c1)N1CCOCC1 | -7.39
O=C(CNC(=O)c1ccc(OC(F)F)cc1)NCc1ccccn1 | -70.9
COc1ccc(NC(=O)CCC(=O)c2ccc(C(C)C)cc2)cc1 | 27.7
CCN(CC)S(=O)(=O)c1cccc(-c2nnc(SCC(=O)c3cc(C)n(C)c3C)o2)c1 | -25.5
CCN1CCN(Cc2ccc(NC(=O)c3cc(NC(=O)c4cc(-c5ccc(OC)cc5)n[nH]4)cc(OC)c3)cc2C(F)(F)F)CC1 | 11.9
COc1ccc(S(=O)(=O)N2CCCCCC2)cc1NC(=O)c1ccccc1F | 3.54
CCOC(=O)C1(Cc2ccccc2)CCN(C2Cc3ccccc3C2)CC1 | -66.4
Cc1ccc(S(=O)(=O)N2CCN(c3ccc(C(F)(F)F)cc3[N+](=O)[O-])CC2)cc1 | -30.8
CCN(CC)CCCSc1nc2ccccc2s1.O=C(O)C(=O)O | -31.9
Cc1noc2ncnc(N3CCN(c4ccc(F)cc4)CC3)c12 | -38.3
CCOC(=O)c1ccc(NC(=O)c2cccc(C)c2[N+](=O)[O-])cc1 | 4.73
Nc1ncc(Br)cc1S(=O)(=O)NCCC(=O)N1CCN(c2ccccc2)CC1 | -8.45
Cc1ccc(-n2ncc3c2CCCC3NC(=O)c2ccoc2)cc1C (stereo not drawn) | -79.2
CCOc1ccc(CN2CCN(Cc3cnc(N4CCOCC4)s3)CC2CCO)cc1 (stereo not drawn) | -39.8
CCOc1ccccc1NC(=O)COC(=O)CC(NC(N)=O)c1ccc(Cl)cc1 (stereo not drawn) | -68.4
COc1ccc(OCC(O)CNC(C)c2ccccc2)cc1.Cl (stereo not drawn) | 5.12
CCOc1ccc2nc(NCCNC(=O)C3CC3)c(C)cc2c1 | -63.7
NC(=O)C1CCN(CC(=O)Nc2ccccc2Sc2ccccc2)CC1 | -35.3
COc1ccc(C(=O)N2CCN(C)C(=O)[C@@H]2C)cc1OC1CCN(C(C)=O)CC1 | 12.6
COc1ccccc1CNC(=O)CSc1ccc(Br)cc1 | -3.01

SMILES | hERG current change (%, negative = inhibition) at 10uM [%]
O=C(N/N=C/c1coc2ccc(Cl)cc2c1=O)c1ccncc1 | 6.28
CC(=O)c1sc2nsc(SCCN3CCCC3)c2c1N | -0.32
Cc1c(N2C(=O)c3ccc(Br)cc3C2=O)c(=O)n(-c2ccccc2)n1C | 3.45
NC(=O)c1ccc(NCc2ccco2)c([N+](=O)[O-])c1 | 6.16
COc1ccc(NC(=O)C2CCN(S(=O)(=O)c3c(C)noc3/C=C/N(C)C)CC2)cc1 | -15.3
Cn1c(=O)n(C)c2cc(S(=O)(=O)O)ccc21 | 4.49
COc1ccc(Cl)cc1NC(=O)CN(C)C(=O)c1ccc(N2CCCCCC2)c([N+](=O)[O-])c1 | 5.32
C#Cc1cccc(C(=O)N2CCCC(C(=O)c3ccc(OC)cc3C)C2)c1 (stereo not drawn) | -6.8
CCOP(=S)(OCC)SCC(=O)NC(C(=O)O)C(C)C (stereo not drawn) | 7.13
O=C(O)c1cccc(S(=O)(=O)Nc2ccc3c(c2)OCO3)c1 | 23.4
Cc1ccc(C)c(N2CCN(CCCNC(=O)Cn3cccc3C(=O)c3ccccc3)CC2)c1 | -87.2
O=C(Cc1ccc(Br)cc1)OCC(=O)c1ccc2c(c1)OCCO2 | 13.1
COc1ccc(Nc2nc(N3CCCCC3)c3ccccc3n2)cc1 | -32.9
CCOCCCn1c(SCC(=O)Nc2ccccc2OC)nc2ccccc2c1=O | -45
O=C(CSc1nnc(-c2cccnc2)n1Cc1ccco1)NCc1ccc2c(c1)OCO2 | -33.2
O=C(/C=C/c1cn(-c2ccccc2)nc1-c1cccnc1)N1CCCCC1 | -49.7
CCNC(=S)N(CCc1ccc(OC)c(OC)c1)Cc1cc2cc(OC)ccc2[nH]c1=O | -56.9
COc1ccc(S(=O)(=O)N2CCOCC2)cc1NC(=O)CSc1nnc(C2CC2)n1C1CC1 | 2.57
O=c1c2ccccc2[nH]c(=S)n1CCCN1CCN(c2ccccc2)CC1 | -19.7
O=C1N=C(N2CCOCC2)S/C1=C\C=C/c1ccccc1 | -58.2
O=C(Nc1ccccc1N1CCN(C(=O)c2ccc(Cl)cc2)CC1)c1cccc(F)c1 | -78.9
CCCC1C(C(=O)OCC)=C(C)NC(C)=C1C(=O)OCC | 10.7
Cc1nc2nc(SCC(=O)N3CCC4(CC3)OCCO4)nn2c(C)c1Cc1ccccc1 | -24.9
CCCCCCCCCCCCCCCCn1cc[n+](C)c1.[Br-] | -18.4

SMILES | hERG current change (%, negative = inhibition) at 10uM [%]
Cc1cc(C)nc(SCc2nnc(SCC(N)=O)o2)n1 | 15.7
Cc1cc(S(=O)(=O)Nc2cccc(Cl)c2)c(C)s1 | 8.15
C/C(=N\N1CCN(Cc2ccc(C)cc2)CC1)c1ccco1 | -67.6
Cc1ccc(/C=N\NC(=O)Cc2noc3ccccc23)cc1 | 15.6
O=C(NCc1ccc(F)cc1)C1CCN(c2cnccn2)CC1 | -64.9
CCOc1cc(N2CCOCC2)c(OCC)cc1NC(=O)CSc1ccccc1C(=O)O | 5.72
CCc1nn2c(=O)cc(COC(=O)c3ccc(SC)cc3OC)nc2s1 | -18.7
CC(C)Cn1c(CN2CCN(C)C(CCO)C2)nc2ccccc21 (stereo not drawn) | 4.02
O=C(CSc1ccc(Br)cc1)N1CCN(C(=O)c2ccco2)CC1 | -62.4
O=C(COc1ccccc1)NCC(c1ccco1)N1CCN(c2ccccc2)CC1 (stereo not drawn) | -26.6
C[NH+](C)CC(C)(C)CNS(=O)(=O)c1ccc(Cl)c(Cl)c1.[Cl-] | 4.29
CCOc1c(Cl)cc(CNC(C)(C)CC(C)(C)C)cc1OC.Cl | -13.2
NC(=S)N/N=C1\CCOc2ccc(Cl)cc21 | 1.36
O=C1CC(NS(=O)(=O)c2ccc3ccccc3c2)CN1c1ccccc1 (stereo not drawn) | -0.798
COC(=O)C1=C(N)Oc2cc(C)n(Cc3ccncc3)c(=O)c2C1c1cccnc1 (stereo not drawn) | -14.8
O=C(N/N=C/c1cc([N+](=O)[O-])ccc1O)C(O)(c1ccccc1)c1ccccc1 | 4.13
CCOC(=O)Cn1nnnc1CN(CCc1ccccc1)Cc1cc2cc(CC)ccc2[nH]c1=O | -4.43
COc1ccc(N2CCN(C(=O)C3CCN(C(=O)c4cccc(Cl)c4)CC3)CC2)cc1 | -29.8
CCCn1cc(CN2CCCC(C(=O)c3cccc(OC(C)C)c3)C2)c(C)n1 (stereo not drawn) | -35.5
CCOC(=O)N1CCN(Cc2nnc(-c3ccccc3Cl)o2)CC1.Cl | 11.4
CCOC(=O)c1c(NCC(C)C)c2ccccc2[nH]c1=O | -1.01
